The panel holds about 83,000 compounds, 20% with a hit somewhere; the sample as a whole holds those more often.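 For each line, cells grew in 96-well plates with the test compound present at a single concentration for 48 hours.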 Values without a mark were called inactive. Active and inactive are the calls of the source. Rule for the calls: active = growth percent below 10; inactive = the rest.

Here are results for 14 compounds from PubChem BioAssay (NCI).

Common to all, as to assay: NCI-60 one-dose screen, 48 h (100 = growth as untreated, 0 = no growth, -100 = all killed)
What all share (conditions): 10 µM

The subject of assay [1] is DU-145 prostate.
In assay [2] the test system is K-562 leukemia.
Assay [3] has as its system MALME-3M melanoma.
In assay [4] the test system is MDA-MB-231 breast.
The subject of assay [5] is RXF 393 renal.
For assay [6], the system named is SF-268 CNS.
Assay [7] deals with SF-295 CNS.
Assay [8] deals with SF-539 CNS.
In assay [9] the test system is UACC-257 melanoma.
The subject of assay [10] is M14 melanoma.

With `FC(F)(F)c1ccc(-c2cnc(Cl)nc2NCc2cc(C(F)(F)F)cc(C(F)(F)F)c2)cc1`, the growth is 18.8% in assay [1]; 16.3% in [2]; 33.6% in assay [3]; -28.6% (active) in [4]; 23.3% in assay [5]; 25.3% in [6]. The growth in [7] is -18.8% (active); in assay [8], 33.1%; in assay [9], 38.2%; in assay [10], 41%.
Consider `Fc1ccc2[nH]c3c(NCCCN4CCOCC4)ncnc3c2c1`, for which the growth in assay [1] is 79.2%; in assay [2] it was 73.9%; in [3], 61.5%; in [4], 55.6%; in assay [5], 60.8%; in [6] it was 61.5%. In addition, the growth in [7] is 39%; in assay [8], 65%; in assay [9], 107%; in [10] it was 85.3%.
For `c1ccc(CC(NCCNC(Cc2ccccc2)c2ccccc2)c2ccccc2)cc1` (stereo not given), the growth in assay [1] was 15.7%; in assay [2], -25.7% (active); in [3], -22.5% (active); in assay [4] it was 7.83% (active); in [5], -8.13% (active); in assay [6], 43.1%. The growth in [7] was 2.14% (active); in assay [8], 32.3%; in assay [9], 48.5%; in assay [10], 2.08% (active).
Consider `COc1ccc(-c2cc(=O)n(-c3nc4ccccc4[nH]3)[nH]2)cc1OC`, for which the growth is 83% in assay [1]; 26.5% in [2]; 67.2% in assay [3]; 94.5% in [4]; 3.51% (active) in [5]; 72.3% in assay [6]. Moreover, the growth in assay [7] was -12.8% (active); in assay [8] it was 71.3%; in [9], 89.2%; in assay [10], 54.5%.
With `COc1cc(-c2nc3cc(Cl)c(Cl)cc3[nH]2)ccc1OCC(=O)NN`, the growth in assay [1] was 75.5%; in assay [2], 31.9%; in assay [3] it was 95.3%; in [4], 57.8%; in [5], 131%; in [6], 77.6%. The growth is 71.5% in [7], 80.5% in assay [8], 96.9% in assay [9] and 95.1% in assay [10].
Take `COc1ccc(-c2nc(NC(=O)CS(=O)(=O)c3ccc(F)cc3)sc2C)cc1`: the growth in [1] was 79%; in assay [2], 26.4%; in [3], 55.2%; in [4], -37.1% (active); in assay [5], 14.4%; in [6] it was 65.3%. Also, the growth in assay [7] was 25.1%; in assay [8] it was 73.6%; in assay [9], 65.1%; in [10] it was 44%.
As to `COc1ccc(CSc2nc3cc(OC)c(OC)cc3c(=O)n2-c2ccc(OC)cc2OC)cc1`, the growth is 97.7% in assay [1]; 87.1% in [2]; 82.6% in assay [3]; 75.4% in assay [4]; 75.5% in [5]; 86.4% in [6]. Besides, the growth was 89.6% in assay [7], 96.8% in assay [8], 93.4% in assay [9] and 97% in assay [10].
As to `Cc1ccc2c3c(cccc13)-c1ccccc1C2=O`, the growth in [1] was 101%; in [2], 108%; in assay [3] it was 110%; in assay [4], 95.5%; in [5] it was 105%; in assay [6], 95.7%. Moreover, the growth in assay [7] is 95.1%; in [8] it was 97.2%; in [9] it was 101%; in assay [10], 98.6%.
Regarding `CCCCn1c(=O)[nH]c(N)c(C(c2ccc(Cl)cc2)c2c(N)[nH]c(=O)n(CCCC)c2=O)c1=O`, the growth was 65.7% in assay [1]; 28.7% in assay [2]; 68.9% in [3]; 54.4% in assay [4]; 18.7% in [5]; 38.1% in [6]. Moreover, the growth in [7] was 35.2%; in assay [8], 43.9%; in assay [9] it was 41%; in assay [10] it was 35%.
Consider `CCOC(=O)c1ccc(NC(=O)Nc2nncs2)cc1`, for which the growth in assay [1] was -18% (active); in [2], 7.79% (active); in assay [3], 22.2%; in assay [4], 14.8%; in [5], -15.2% (active); in assay [6], 29.3%. Besides, the growth in assay [7] is -39.9% (active); in assay [8], 14.6%; in assay [9], 67.9%; in [10], 4.02% (active).
For the compound `CCOC(=O)/C(C#N)=C(/C)C1CC1`, the growth in [1] is 108%; in assay [2] it was 117%; in [3], 109%; in assay [4], 117%; in [5] it was 94.9%; in assay [6] it was 107%. Moreover, the growth in assay [7] was 113%; in [8], 96.8%; in assay [9], 103%; in assay [10] it was 109%.
For `COc1ccc2c(=O)cc(C(Cl)(Cl)Cl)oc2c1`, the growth is 0.575% (active) in assay [1]; -12.7% (active) in assay [2]; -87.5% (active) in [3]; -31.1% (active) in assay [4]; -72.1% (active) in [5]; -36.4% (active) in assay [6]. The growth in assay [7] was -31.1% (active); in assay [8], -27.4% (active); in assay [9], -48.9% (active); in [10] it was -67.1% (active).
For `Nc1ccc(C2=CC(c3ccc(Cl)cc3)N3C=CSC3=N2)cc1` (stereo not given), the growth is -44.6% (active) in [1]; 3.22% (active) in assay [2]; -82.8% (active) in [3]; -14.4% (active) in assay [4]; -93.1% (active) in assay [5]; -41.9% (active) in assay [6]. Further, the growth in [7] was -0.33% (active); in assay [8], -55.8% (active); in [9], -78.1% (active); in assay [10], -71.1% (active).
For the compound `CCOC(=O)[C@@H]1[C@H](c2ccccc2)[C@H]([N+](=O)[O-])[C@H](c2cn(-c3ccccc3)nc2C)N1Cc1ccccc1`, the growth in assay [1] was 94.4%; in assay [2], 61.4%; in [3], 81%; in [4] it was 68.2%; in assay [5] it was 69.9%; in assay [6], 68.4%. Further, the growth is 81.8% in assay [7], 81.7% in [8], 64.2% in assay [9] and 76.5% in [10].
